Experimental data as given in PubChem BioAssay (NCATS).
Several values for one entry are separate records, joined by “and”; a condition that tells them apart may be missing. Equal entries are not always repeated. Inconclusive results are not listed. A call without a number means that no potency is given here. A number with no mark means an inactive call. Activity calls are given as the source filed them. Calls come from the whole dose curve; as a rule, active = well fitted curve in the direction sought with a large enough effect; inconclusive = small, poorly fitted or top-dose-only effect, or another doubt; inactive = no such curve, though single readings can be large; an effect the other way counts as inactive or inconclusive.

How the values were obtained:
HaCat [1] = experiment: Cytotoxic Profiling of Annotated Libraries Using Quantitative High-Throughput Screening (AID 1296008); conditions: Five cell lines viability, CellTiter-Glo ATP luminescence, 48-72 h; max response: hits give low values; note: nearly all actives have a fitted effect of over 60% in size; note: potency is the fitted concentration of half-maximal effect
In short: (§1)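 Cytotoxicity was measured as CellTiter-Glo ATP luminescence, read after 10 min at room temperature. Compound treatment of the cells lasted 48 or 72 hr at 37 degrees Celsius in a qHTS format.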

KB-3-1 = experiment: as above; conditions: Five cell lines viability, CellTiter-Glo ATP luminescence, 48-72 h; max response: hits give low values
In short: as §1

NIH3T3 [2] = experiment: as above; conditions: Five cell lines viability, CellTiter-Glo ATP luminescence, 48-72 h; max response: hits give low values
In short: as §1

MCC-13 = experiment: qHTS assay to identify novel small-molecules to repurpose for Merkel cell carcinoma treatment (AID 1296009); conditions: MCC and control cell lines, CellTiter-Glo viability, 72 h; series mostly up to 46 µM; note: nearly all actives have a fitted effect of over 60% in size; note: potency is the fitted concentration of half-maximal effect
In short: (§2)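 Cell viability, measured as CellTiter-Glo luminescence, was normalized between DMSO and no-cell wells. The cells had been exposed to 8- or 11-point compound dilutions for 72 hr at 37 degree celsius.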

MCC-26 = experiment: as above; conditions: MCC and control cell lines, CellTiter-Glo viability, 72 h; series mostly up to 46 µM
In short: as §2

MKL-1 = experiment: as above; conditions: MCC and control cell lines, CellTiter-Glo viability, 72 h; series mostly up to 46 µM
In short: as §2

MKL-2 = experiment: as above; conditions: MCC and control cell lines, CellTiter-Glo viability, 72 h; series mostly up to 46 µM
In short: as §2

NIH3T3 [3] = experiment: as above; conditions: MCC and control cell lines, CellTiter-Glo viability, 72 h; at 44.8 µM (top of the series) unless noted
In short: as §2

WaGa = experiment: as above; conditions: MCC and control cell lines, CellTiter-Glo viability, 72 h; series mostly up to 46 µM
In short: as §2

HACAT [4] = experiment: as above; conditions: MCC and control cell lines, CellTiter-Glo viability, 72 h; at 44.8 µM (top of the series) unless noted
In short: as §2

UISO = experiment: as above; conditions: MCC and control cell lines, CellTiter-Glo viability, 72 h; series mostly up to 46 µM
In short: as §2

C33A = experiment: Primary qHTS to identify gynecologic anti-cancer compounds using libraries of approved drugs and bioactive compounds (AID 1345084); conditions: Gynecologic cancer cell panel viability, ATPlite luminescence, 48 h; series mostly up to 57.5 µM; note: nearly all actives have a fitted effect of over 55% in size
In short: (§3)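 Five-point cytotoxicity, 48 h drug exposure at 37 C, 5% CO2, on cells seeded 16 h beforehand. ATP content read by ATPlite luminescence.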

Es-2 = experiment: as above; conditions: Gynecologic cancer cell panel viability, ATPlite luminescence, 48 h; series mostly up to 57.5 µM
In short: as §3

HeLa = experiment: as above; conditions: Gynecologic cancer cell panel viability, ATPlite luminescence, 48 h; series mostly up to 57.5 µM
In short: as §3

CASKI = experiment: as above; conditions: Gynecologic cancer cell panel viability, ATPlite luminescence, 48 h; series mostly up to 57.5 µM
In short: as §3

Hek293T = experiment: as above; conditions: Gynecologic cancer cell panel viability, ATPlite luminescence, 48 h, control line for the selectivity index; series mostly up to 57.5 µM
In short: as §3

JEG-3 = experiment: as above; conditions: Gynecologic cancer cell panel viability, ATPlite luminescence, 48 h; series mostly up to 57.5 µM
In short: as §3

CAOV3 = experiment: as above; conditions: Gynecologic cancer cell panel viability, ATPlite luminescence, 48 h; series mostly up to 57.5 µM
In short: as §3

`CC(C)(C)C(=O)Oc1ccc2c(c1)nc(NC(=O)c1cccc([N+](=O)[O-])c1)n2CCCO` was tested, and the max response (HaCat [1]) was -9.39%, the max response (KB-3-1) was 7.62% and the outcome (NIH3T3 [2]) was “inactive”. The Potency (MCC-13) was “inactive”, the Potency (MCC-26) was “inactive” and the Potency (MKL-1) was “inactive”. The Potency (MKL-2) was “inactive”, the outcome (NIH3T3 [3]) was “inactive” and the Potency (WaGa) was “inactive”.
`c1ccc2c(Cc3c[nH]c4ccccc34)c[nH]c2c1` was tested, and the outcome (HaCat [1]) was “inactive”, the max response (KB-3-1) was -13.3% and the outcome (HACAT [4]) was “inactive”. The Potency (MCC-13) was “inactive”, the Potency (MCC-26) was “inactive” and the Potency (MKL-1) was “inactive”. The Potency (UISO) was 469 nM (active) and the Potency (WaGa) was “inactive”.
In the case of `CON=C(C(=O)N[C@@H]1C(=O)N2C(C(=O)OCOC(=O)C(C)(C)C)=C(C=Cc3scnc3C)CS[C@H]12)c1csc(N)n1`, the outcome (HaCat [1]) is reported as “inactive”, the max response (KB-3-1) is reported as 0.86% and the outcome (NIH3T3 [2]) is reported as “inactive”. For the same compound, the outcome (HACAT [4]) was “inactive”, the Potency (MCC-13) was “inactive” and the Potency (MCC-26) was “inactive”. The Potency (MKL-1) was “inactive”, the Potency (MKL-2) was “inactive” and the outcome (NIH3T3 [3]) was “inactive”. For the same compound, the Potency (UISO) was “inactive”.
With `CO[C@H]1C=CC=C(C)C(=O)NC2=CC(=O)C(NCCN(C)C)=C(C[C@@H](C)C[C@H](OC)[C@@H](O)[C@@H](C)C=C(C)[C@@H]1OC(N)=O)C2=O` the Potency (HaCat [1]) was 33.2 nM (active), the Potency (KB-3-1) was 37.2 nM (active) and the Potency (NIH3T3 [2]) was 132 nM (active). For the same compound, the Potency (MCC-13) was 4690 nM (active), the Potency (MCC-26) was 3720 nM (active) and the Potency (MKL-1) was 1050 nM (active). For the same compound, the Potency (MKL-2) was 14800 nM (active) and the Potency (UISO) was 296 nM (active).
With `N[C@@]1(C(=O)O)CS(=O)(=O)[C@H]2[C@H](C(=O)O)[C@H]21` the outcome (HaCat [1]) was “inactive”, the max response (KB-3-1) was -18.8% and the max response (NIH3T3 [2]) was -12.5%. The outcome (HACAT [4]) was “inactive”, the Potency (MCC-13) was “inactive” and the Potency (MCC-26) was “inactive”. For the same compound, the Potency (MKL-1) was “inactive”, the Potency (MKL-2) was “inactive” and the Potency (UISO) was “inactive”. The Potency (WaGa) was “inactive”.
In the case of `CC1(C)O[C@H]2C[C@@H]3[C@H]4CCC5=CC(=O)C=C[C@]5(C)[C@@]4(F)[C@@H](O)C[C@]3(C)[C@]2(C(=O)CO)O1`, the max response (HaCat [1]) is reported as -12.9%, the max response (KB-3-1) is reported as 1.25% and the Potency (MCC-13) is reported as “inactive”. For the same compound, the Potency (MCC-26) was “inactive”, the Potency (MKL-1) was 18700 nM (active) and the Potency (UISO) was “inactive”. For the same compound, the Potency (WaGa) was 13200 nM (active).
`N#CC(=C(N)Sc1ccccc1N)C(C#N)=C(N)Sc1ccccc1N` was tested, and the max response (NIH3T3 [2]) was -4.19%, the Potency (MCC-13) was “inactive” and the Potency (MCC-26) was “inactive”. The Potency (MKL-1) was “inactive”, the Potency (UISO) was 1050 nM (active) and the Potency (WaGa) was “inactive”.
In the case of `CCCCCN(C)CCC(O)(P(=O)(O)O)P(=O)(O)O`, the Potency (MCC-13) is reported as “inactive”, the Potency (MCC-26) is reported as “inactive” and the Potency (MKL-1) is reported as “inactive”. For the same compound, the Potency (MKL-2) was “inactive”, the outcome (NIH3T3 [3]) was “inactive” and the Potency (UISO) was “inactive”. The Potency (WaGa) was “inactive”.
In the case of `Cc1cccc(Nc2nc(-c3ccncc3)cs2)c1`, the outcome (HaCat [1]) is reported as “inactive”, the Potency (NIH3T3 [2]) is reported as 11.8 µM (active) and 7.31 µM (active) and the outcome (HACAT [4]) is reported as “inactive”. For the same compound, the Potency (MCC-13) was “inactive”, the Potency (MCC-26) was “inactive” and the Potency (MKL-1) was “inactive”. For the same compound, the Potency (MKL-2) was “inactive”, the Potency (UISO) was 935 nM (active) and the Potency (WaGa) was “inactive”. The Potency (C33A) was “inactive”, the Potency (Es-2) was “inactive” and the Potency (HeLa) was “inactive”.
In the case of `C[N+](C)(C)CC(=O)O`, the Potency (MCC-13) is reported as “inactive”, the Potency (MCC-26) is reported as “inactive” and the Potency (MKL-1) is reported as “inactive”. The Potency (MKL-2) was “inactive”, the Potency (UISO) was “inactive” and the Potency (WaGa) was “inactive”. For the same compound, the Potency (C33A) was “inactive”, the Potency (CASKI) was “inactive” and the Potency (Es-2) was “inactive”. For the same compound, the Potency (HeLa) was “inactive”, the Potency (Hek293T) was “inactive” and the Potency (JEG-3) was “inactive”.
`CN(C)Cc1cccc(N=C(c2ccccc2)c2c(O)[nH]c3cc(C(=O)N(C)C)ccc23)c1` was tested, and the max response (HaCat [1]) was -49.2%, the max response (KB-3-1) was -15% and the Potency (MCC-13) was “inactive”. For the same compound, the Potency (MKL-1) was “inactive” and the Potency (WaGa) was “inactive”.
In the case of `Cc1ccn(-c2ccc(-c3ncco3)cc2)c(=O)c1-c1ccc2nc(N)ncc2c1`, the max response (HaCat [1]) is reported as -12.1% and -22.1%, the max response (KB-3-1) is reported as 0.602% and 6.68% and the Potency (MCC-13) is reported as “inactive”. The Potency (MKL-1) was “inactive”, the Potency (WaGa) was “inactive” and the Potency (CAOV3) was “inactive”. For the same compound, the Potency (HeLa) was “inactive”, the Potency (Hek293T) was “inactive” and the Potency (JEG-3) was “inactive”.
In the case of `O=C(Nc1ccccc1Br)N[C@@H]1CCN(c2ccc(C(F)(F)F)cn2)C1`, the max response (HaCat [1]) is reported as 4.65%, the max response (NIH3T3 [2]) is reported as -2.32% and the Potency (MCC-13) is reported as “inactive”. For the same compound, the Potency (MCC-26) was “inactive”, the Potency (MKL-1) was “inactive” and the Potency (MKL-2) was “inactive”. The Potency (UISO) was “inactive” and the Potency (WaGa) was “inactive”.
With `COCCOC(=O)C1=C(C)NC2=C(C(=O)CC(c3ccccc3OC)C2)C1c1cccc(O)c1` (stereo not given) the max response (HaCat [1]) was -1.34%, the max response (KB-3-1) was -11.3% and the Potency (MCC-13) was “inactive”. The Potency (MKL-1) was “inactive”, the Potency (C33A) was “inactive” and the Potency (CASKI) was “inactive”. The Potency (Es-2) was “inactive”, the Potency (Hek293T) was “inactive” and the Potency (JEG-3) was “inactive”.
